A selection: hits, their analogues and other compounds. The true share with any hit is near 1.6%.
p53ts 32C tox – kills p53ts cells at the permissive temperature; H1299-p53A138V at 32C, ATP luminescence viability, 24 h; Potency, µM (series often up to 46.1 µM), hits mostly cytotoxic; hit rate 0.93% among 130,000; AID 924; note: nearly all actives have a fitted effect of over 55% in size
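ATP-content luminescence (ATPlite) read-out after 24 h compound exposure at 32C in H1299-p53A138V cells (600/well). Tested up to 46 uM. Normalized to DMSO (0%) and 100 uM tamoxifen (100% killing); Hill-fit AC50.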
Peg3 imprint – inducers of genomic imprint erasure in mouse ES cells; Potency, µM (doses to about 60.7 µM), usual class: activators; hit rate 0.02% among 110,000; mouse ES Peg3-LacZ reporter, beta-gal luminescence, 40 h; AID 1948
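Gelatin-coated wells received 300 freshly trypsinized female ES cells with a Peg3LacZ-Neo reporter on the maternal allele, then incubated 40 hours at 37C. BetaGlo was added for 5 minutes at room temperature before a single luminescence read.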
p53ts 39C kill – cytotoxicity in p53ts cells at nonpermissive temperature; H1299-p53A138V viability at 39C, ATP luminescence, 24 h; Potency, µM (highest dose often 46.1 µM), usual class: cytotoxic; hit rate 1.5% among 130,000; AID 902; note: nearly all actives have a fitted effect of over 55% in size
Large screens that a line does not name were inactive. Calls come from the whole dose curve; as a rule, active = well fitted curve in the direction sought with a large enough effect; inconclusive = small, poorly fitted or top-dose-only effect, or another doubt; inactive = no such curve, though single readings can be large; an effect the other way counts as inactive or inconclusive.

COC(=O)[C@@]1(Cc2ccc(OC)cc2)[C@H]2c3cc(C(=O)N4CCCC4)n(CCc4c[nH]c5cc(F)ccc45)c3C[C@H]2CN1C(=O)c1ccccc1	none
COc1ccc(NC(=O)CCS(=O)(=O)c2nc(-c3cccs3)cc(C(F)(F)F)n2)cc1OC	p53ts 32C tox inconclusive, p53ts 39C kill 4µM
CCOc1ccc2nc(N3CCCC(C(=O)NCCc4ccc(SC)cc4)C3)sc2c1 (configuration not stated)	p53ts 39C kill inconclusive
C=CC[C@@H]1C=C[C@@H](O/N=C(/C)CCC(=O)OC[C@@H]2O[C@H](c3ccccc3)C=C[C@@H]2Oc2ccc(OC)cc2)[C@@H](CO)O1	none (no result: Peg3 imprint)
O=C(CCS(=O)(=O)c1nc(-c2cccs2)cc(C(F)(F)F)n1)Nc1cccc(O)c1	p53ts 32C tox inconclusive, p53ts 39C kill 13µM
Cc1ccsc1C(=O)Nc1ccc2c(c1)OCCO2	p53ts 39C kill 14µM (no result: p53ts 32C tox, Peg3 imprint)
Cc1cccc(-n2c(SCC(=O)Nc3ccccc3C)nc3c(oc4ccccc43)c2=O)c1	none
COc1ccccc1Cn1cc(C(=O)c2ccc(Cl)cc2)c(=O)c2cc3c(cc21)OCCO3	p53ts 39C kill inconclusive
O=C(c1cc(-c2ccc(Cl)cc2Cl)on1)N1CCOCC1	p53ts 32C tox 3.16µM, p53ts 39C kill 10µM
COc1ccc(-c2cc(C)no2)cc1S(=O)(=O)N1CCN(c2ccc(C(C)=O)cc2)CC1	none
Cc1ccc2nc(-c3ccc(SCC(=O)O)nc3)[nH]c2c1	none
CCCCNc1ncnc2c1cnn2-c1ccccc1	p53ts 32C tox inconclusive, p53ts 39C kill inconclusive
COc1ccc(-c2c(O)c3c(OC)c4c(cc3oc2=O)OC(C)(C)CC4)cc1	p53ts 32C tox inconclusive
Cc1ccc(CSCCC(=O)NCc2ccc(F)cc2Cl)cc1	none
Cc1ccc(O)c(N=Nc2ccccc2)n1	p53ts 32C tox 20µM, p53ts 39C kill 13µM
Cc1ccc2oc(-c3ccc(Cl)c(NC(=O)c4ccc(-c5ccccc5[N+](=O)[O-])o4)c3)nc2c1	none
Fc1ccc(Nc2c(-c3ccccn3)nc3ccc(Cl)cn23)cc1	none
COc1cc(OC)c(NC(=O)C(c2ccccc2)N2Cc3ccccc3C2=O)cc1Cl (configuration not stated)	none (no result: Peg3 imprint, p53ts 39C kill)
COc1cc(-c2nc3cnccn3c2Nc2ccc(C(C)C)cc2)ccc1O	p53ts 32C tox inconclusive, p53ts 39C kill inconclusive
CCC(C)c1ccc(OCC(=O)Nc2ccc(-c3nc4ncccc4o3)cc2)cc1 (configuration not stated)	p53ts 32C tox inconclusive, p53ts 39C kill 10µM
CC1CC(C)CN(CCCn2c(=S)[nH]c3ccccc3c2=O)C1 (configuration not stated)	none
CCOc1ccc(-c2cc(C(=O)NCc3ccc(C)cc3)c3ccccc3n2)cc1	none
CCOc1ccc(-c2nnc(-c3ccccc3)o2)cc1	p53ts 32C tox inconclusive (no result: Peg3 imprint)
[O-][N+]1=C2CCC/C(=N\O)C2=NC12CCCCC2	none
Cc1ccc(C(=O)Cn2c3c(sc2=N)CCCC3)cc1	p53ts 32C tox 2µM, p53ts 39C kill 1.58µM
COc1ccc(CC(=O)Nc2cccc(C(=O)O)c2C)cc1	none
CCOc1cccc(NC(=O)CSc2ncc(-c3ccccc3)[nH]2)c1	none
COc1ccccc1N1CCN(C(CNC(=O)C(=O)NCc2ccc(F)cc2)c2cccnc2)CC1 (configuration not stated)	p53ts 32C tox inconclusive, p53ts 39C kill inconclusive
O=C(NCc1ccccc1Cl)c1cccc(NC(=O)c2ccccc2)c1	none (no result: p53ts 32C tox, Peg3 imprint)
COc1cccc(OC(=O)CSc2nnc(-c3ccc4c(c3)OCO4)o2)c1	none
Cc1ccc(NC(=O)CSc2nc3ccccc3n2CC(=O)N(C)C2CCCCC2)cc1C	none
COc1ccc(-c2nc3ccccc3s2)cc1NC(=O)c1ccccc1OC	none
[O-][N+]1=c2ccc(Nc3ccccc3)cc2=NC12CCCCC2	p53ts 32C tox 5µM, p53ts 39C kill 20µM
NC[C@@H]1O[C@@H](O[C@H]2[C@H](O)[C@@H](O[C@@H]3O[C@@H](CO)[C@H](O)[C@@H](N)[C@@H]3O)[C@H](N)C[C@@H]2N)[C@@H](O)[C@H](O)[C@H]1O	none (no result: p53ts 32C tox, p53ts 39C kill)
Nc1nc(SCc2ccc([N+](=O)[O-])cc2)c2ncn([C@@H]3O[C@H](CO)[C@H](O)[C@H]3O)c2n1	none (no result: p53ts 32C tox, p53ts 39C kill)
CCCCN(CCCNC(=O)CN1N=C(c2ccccc2)CCC1=O)c1ccccc1	Peg3 imprint inconclusive
CC(C)Nc1ncnc2c1cnn2-c1ccc(Cl)cc1	p53ts 32C tox 13µM, p53ts 39C kill 16µM
CC(C)c1ccc(NC(=O)c2ccc(CN3CC(=O)N4CCCCC4C3=O)cc2)cc1 (configuration not stated)	none (no result: Peg3 imprint, p53ts 39C kill)
O=C(c1cc(-c2ccc(F)cc2)on1)N1CCCC1	p53ts 32C tox 15.8µM, p53ts 39C kill 10µM
CC(=O)Oc1ccc2c(c1)CCC1C2CC[C@]2(C)C(OC(C)=O)CCC12 (some centres not stated)	p53ts 32C tox inconclusive, p53ts 39C kill 25µM
CN(C)CCNC(=O)C1CCN(Cc2cc3ccccc3n2Cc2ccccc2)CC1	p53ts 32C tox inconclusive, p53ts 39C kill 13µM
Cc1ccc(C(=O)C2CCNCC2)cc1	none
Cc1cccc(NC(=O)CSc2ncc(-c3ccc(Br)cc3)[nH]2)c1	p53ts 32C tox inconclusive, p53ts 39C kill 13µM
Cn1c(CCNC(=O)c2ccco2)nc2cc(NC(=O)c3ccco3)ccc21	p53ts 32C tox inconclusive, p53ts 39C kill inconclusive
O=C(c1cc(-c2cccc(O)c2)on1)N1CCOCC1	p53ts 32C tox 10µM, p53ts 39C kill inconclusive
CCC(=O)Nc1ccc(NC(=O)c2cc3ccccc3o2)cc1	none
CCCCOCc1cc(CN2CCN(c3cccc(Cl)c3)CC2)c(O)c2ncccc12	none
Cc1ccc2c(=O)cc(C(=O)Nc3sc4c(c3C(=O)NCc3cccnc3)CCCC4)oc2c1C	none
Cc1ccc(N2CCN(C(=O)c3cn(C)c4ccc(S(=O)(=O)N(C)C)cc4c3=O)CC2C)cc1 (configuration not stated)	none
COc1ccc(NC(=O)c2ccco2)cc1NC(=O)COc1cc(C)ccc1C(C)C	p53ts 39C kill inconclusive
O=C(Oc1ccccc1Cl)c1cc(-c2ccc3c(c2)OCCO3)on1	p53ts 32C tox inconclusive, p53ts 39C kill inconclusive
CCc1cccc(C)c1NC(=O)c1cn2c3c(ccc(Cl)c3c1=O)OC(C)C2 (configuration not stated)	none (no result: Peg3 imprint, p53ts 39C kill)
O=C(c1cc(-c2ccc3c(c2)OCO3)on1)N1CCOCC1	p53ts 32C tox 7.94µM, p53ts 39C kill 7.94µM
COc1cccc(-c2ccc3ncnc(NCc4cnc(C)cn4)c3c2)c1	Peg3 imprint inconclusive
Cc1nn(C(=O)c2ccc3c(c2)OCO3)c(N)c1-c1ccccc1	p53ts 32C tox 12.6µM, p53ts 39C kill inconclusive
C/C=C\C[C@@H](C)[C@@H](O)[C@H]1C(=O)N[C@@H](CC)C(=O)N(C)CC(=O)N(C)[C@@H](CC(C)C)C(=O)N[C@@H](C(C)C)C(=O)N(C)[C@@H](CC(C)C)C(=O)N[C@@H](C)C(=O)N[C@H](C)C(=O)N(C)[C@@H](CC(C)C)C(=O)N(C)[C@@H](CC(C)C)C(=O)N(C)[C@@H](C(C)C)C(=O)N1C	none (no result: p53ts 32C tox, p53ts 39C kill)
CCOc1ccc(NC(=O)Cn2c(=O)n(-c3ccccc3)c(=O)c3c4c(sc32)CCCC4)cc1	none
CCc1ccc(S(=O)(=O)c2cn(CC(=O)Nc3ccc(C)cc3)c3ccccc3c2=O)cc1	none
CCCNC(=O)c1c(NC(=O)c2ccccc2)sc2c1CCC(C(C)(C)C)C2 (configuration not stated)	none
O=C(O)CCn1nnc(-c2cccs2)n1	none
COc1ccc(NC(=O)c2ccco2)cc1NC(=O)COc1ccc(Cl)c(C)c1	p53ts 32C tox inconclusive, p53ts 39C kill 10µM
N#Cc1ccc(OC(=O)c2cc(-c3ccc4c(c3)OCCO4)on2)cc1	p53ts 32C tox inconclusive, p53ts 39C kill 13µM

Assay outcomes (PubChem BioAssay)
